Reference: PubChem BioAssay (EPA / NIEHS)
Some compounds were tested as several samples or in several runs, with calls that do not always agree. Activity calls are given as the source filed them. Rule for the calls: active = hit-call score of the fitted dose curve at least 0.9, where 1 is the maximum; inactive = score below 0.9.

Test: ATG_NFI_CIS: Attagene CIS-FACTORIAL HepG2 Assay for human Nuclear Factor I (NFI) (AID 2282989)
Conditions: HepG2 cis-regulatory reporter, NFI response element transcription; actives raise or lower the signal
Experimental: ATG_CIS is a cell-based, multiplexed-readout assay that uses HepG2, a human liver cell line, with measurements taken at 24 hours after chemical dosing in a 24-well plate.ATG_NFI_CIS is one of 52 assay component(s) measured or calculated from the ATG_CIS assay. It is designed to make measurements of mRNA induction, a form of inducible reporter, as detected with fluorescence intensity signals by Reverse transcription polymerase chain reaction (RT-PCR) and Capillary electrophoresis technology.Data from the assay component ATG_NFI_CIS was analyzed into 1 assay endpoint. This assay endpoint, ATG_NFI_CIS, was analyzed with bidirectional fitting relative to DMSO as the negative control and baseline of activity. Using a type of inducible reporter, measures of mRNA for gain or loss-of-signal activity can be used to understand the reporter gene at the transcription factor-level as they relate to the gene NFIA. Furthermore, this assay endpoint can be referred to as a primary readout, because this assay has produced multiple assay endpoints where this one serves a reporter gene function. To generalize the intended target to other relatable targets, this assay endpoint is annotated to the dna binding intended target family, where the subfamily is nuclear factor I.
Human liver HepG2 cells are transiently transfected with multiple reporter transcription units (MRTUs) in 6-well plates using FuGene 6 reagent (Roche; 3 ml FuGene/1 mg DNA). The MRTU constructs are regulated by a cis-regulating element (promoter). […] A major difference between the CIS and TRANS system is that in CIS activities of endogenous TFs are measured, whereas the TRANS assay evaluates changes in activities of exogenous, chimeric NR-Gal4 proteins. […] At the end of 24 hour incubation, total RNA was isolated using TriZol reagent (Invitrogen). The isolated RNA is then reverse-transcribed using oligo(dT) primer and Mo-MLV reverse transcriptase (Invitrogen) with DNAse I (Ambion) treatment for 30 min. The one-tenth of the produced cDNA was amplified by PCR using Taq DNA polymerase (Invitrogen) and two reporter sequence-specific primers. The PCR products were fluorescently labeled by primer extension with 6-arboxyfluorescein (6-FAM) 5'-labeled reporter sequence-specific primer (2 min at 95 C, 20 s at 68 C and 10 min at 72 C) and these products were digested with 5U of HpaI (New England Biolabs) for 2h at 37 C. The fragments were purified using Qiaquick PCR columns (Qiagen), analyzed on an ABI 3130xL genetic analyzer (Applied Biosystems) with peak positions identified by using a set of X-rhodamine (ROX)-labeled MapMarker1000 molecular weight standards (BioVentures). The raw capillary electrophoresis data was processed using Attagraph software (Attagene).
For `CCc1ccccc1N`, the outcome was “inactive”. With `CCN1CCC2(CC1)COc1cc3c(cc12)N(C(=O)c1ccc(-c2ccc(-c4nnc(C)o4)cc2C)cc1)CC3` the outcome was “inactive”. For `CCOP(=S)(OCC)SCCS(=O)(=O)CC`, the outcome was “inactive”. With `ClC1=C(Cl)[C@]2(Cl)[C@H]3[C@H]([C@H]4C=C[C@H]3C4)[C@@]1(Cl)C2(Cl)Cl` the outcome was “inactive”. For `NC(=S)Nc1ccccc1`, the outcome was “inactive”. With `OCc1ccco1` the outcome was “inactive”. For `CCC[CH2][Sn]([CH2]CCC)([CH2]CCC)[O]C(=O)c1ccccc1`, the outcome was “inactive”. For `CC(=O)OC(c1ccccc1)C(Cl)(Cl)Cl` (stereo not given), the outcome was “inactive”. With `O=C(Cc1ccccc1)c1ccccc1` the outcome was “inactive”. With `C[C@]12CCC(=O)C[C@@H]1CC[C@@H]1[C@@H]2CC[C@]2(C)[C@@H](O)CC[C@@H]12` the outcome was “inactive”. In the case of `Fc1ccc(C2(Cn3cncn3)OC2c2ccccc2Cl)cc1` (stereo not given), the outcome is reported as “inactive”. With `C(=NC1CCCCC1)=NC1CCCCC1` the outcome was “inactive”. With `Cc1ccccc1C(=O)Nc1cccc(OC(C)C)c1` the outcome was “inactive”. With `ClCCBr` the outcome was “inactive”. For `Clc1ccc(COC(Cn2ccnc2)c2ccc(Cl)cc2Cl)cc1` (stereo not given), the outcome was “inactive”. In the case of `NC(=O)O`, the outcome is reported as “inactive”. With `O=C(O)C(F)(F)C(F)(F)C(F)(F)C(F)(F)C(F)(F)C(F)(F)C(F)(F)C(F)(F)C(F)(F)C(F)(F)F` the AC50 was 157 µM (active) and the outcome was “inactive”. With `COc1ccc(OC)c(C=O)c1` the outcome was “inactive”. For `O=CC=O`, the outcome was “inactive”. In the case of `O=C(NCO)NCO`, the outcome is reported as “inactive”. With `CC(C)CCCCCCOC(=O)c1ccccc1C(=O)OCCCCCCC(C)C` the outcome was “inactive”. In the case of `Nc1cccc(Cl)c1`, the outcome is reported as “inactive”. With `CC(C#N)CCC#N` (stereo not given) the outcome was “inactive”. With `CC(C)c1cccc(C(C)C)c1O` the outcome was “inactive”. With `O=P(O)(O)CN(CP(=O)(O)O)CP(=O)(O)O` the outcome was “inactive”. With `c1cc[c]([Hg][c]2ccccc2)cc1` the AC50 was 20.6 µM (active). For `CC(=[OH+])/C=C(/C)[O-].CC(=[OH+])/C=C(/C)[O-].CC(=[OH+])/C=C(/C)[O-].[Fe]`, the outcome was “inactive”. For `COc1cc(OC)nc(NC(=O)NS(=O)(=O)c2ncccc2C(=O)N(C)C)n1`, the outcome was “inactive”. In the case of `C=CC(=O)OCCCCCC(C)C`, the outcome is reported as “inactive”. In the case of `CNC(=O)O/N=C/C(C)(C)S(C)=O` (stereo not given), the outcome is reported as “inactive”. In the case of `O=c1[nH]c(=O)[nH]c(=O)[nH]1`, the outcome is reported as “inactive”. In the case of `COc1cc2c(cc1OC)[C@@]13CCN4CC5=CCO[C@H]6CC(=O)N2[C@H]1[C@H]6[C@H]5C[C@H]43`, the outcome is reported as “inactive”. For `O=[N+]([O-])c1c(Cl)c(Cl)cc(Cl)c1Cl`, the outcome was “inactive”. With `O=Cc1cccc(Oc2ccccc2)c1` the outcome was “inactive”. For `CNC`, the outcome was “inactive”. In the case of `CCC(C)c1cccc(C(C)CC)c1O` (stereo not given), the outcome is reported as “inactive”. In the case of `O=C1C2(Cl)C3(Cl)C4(Cl)C(Cl)(Cl)C5(Cl)C3(Cl)C1(Cl)C5(Cl)C24Cl` (stereo not given), the AC50 is reported as 17.2 µM (active) and the outcome is reported as “inactive”. In the case of `COC(=O)c1sccc1S(=O)(=O)NC(=O)Nc1nc(C)nc(OC)n1`, the outcome is reported as “inactive”.
